Bioassay records (PubChem)
Most compounds without a hit are left out; they make up all but 8.9% or so of the library.
M1 ag: activates the M1 muscarinic receptor; CHO-M1 cells, Fluo-4 calcium fluorescence, agonist mode; active compounds read high; B-score at 10 µM; 3% of 64,000 active;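 active = fluorescence rise, raw or as B-score row- and column-corrected plate score, outside the 99.7% band of its plate's samples, either direction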
M1 antag: blocks the rat M1 muscarinic receptor response to acetylcholine; 3.4% of 64,000 active; B-score at 10 µM; CHO-M1 cells, Fluo-4 calcium, ACh EC80 antagonist mode; active compounds read low; P08482;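 active = calcium fluorescence response, raw or row-and-column corrected B-score, differing from the plate sample mean either way at a set confidence level, mostly lower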
WNV NS2B-NS3 inh: blocks West Nile virus NS2B-NS3 protease activity. P06935. WNV NS2B-NS3 protease, fluorogenic substrate Ex360/Em465; active compounds read low. z-score (no concentration beside the values). 0.18% of 65,000 active. AID 577; in the data active = z-score below about -3
D1 allo mod: allosteric modulators of human D1 dopamine receptor | P21728 | HEK293 D1, CRE-luciferase, dopamine EC30 potentiation; actives deviate in either direction | B-score at 10 µM | 5.9% of 58,000 active;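 active = luminescence count or its row- and column-corrected plate score outside the 99.7% band of the plate's sample wells, on either side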
Target sequence (P21728 whole entry, looked up): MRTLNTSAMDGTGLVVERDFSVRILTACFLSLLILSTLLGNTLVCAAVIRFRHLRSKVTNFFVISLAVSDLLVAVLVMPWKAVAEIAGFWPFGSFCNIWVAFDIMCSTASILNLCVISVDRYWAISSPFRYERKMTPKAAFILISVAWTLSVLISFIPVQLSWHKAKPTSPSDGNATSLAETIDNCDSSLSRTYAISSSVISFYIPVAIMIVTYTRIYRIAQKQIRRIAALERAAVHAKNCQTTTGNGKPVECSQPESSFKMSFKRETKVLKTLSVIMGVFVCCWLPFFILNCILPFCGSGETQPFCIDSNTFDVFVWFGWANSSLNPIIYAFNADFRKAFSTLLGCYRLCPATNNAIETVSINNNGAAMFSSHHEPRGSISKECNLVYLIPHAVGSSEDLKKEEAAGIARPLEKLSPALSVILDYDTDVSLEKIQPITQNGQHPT
Htt clearance: compounds clearing mutant huntingtin protein; 0.42% of 47,000 active; AID 853; inhibition, % at 1.5 µM; HeLa Exon1htt(103Q)mCFP, aggregate imaging; zero = plate's median compound well;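 active = inhibition of aggregate fluorescence above about 70%, also judged a hit by eye on the cell image, limit read from the data, passing the limit was not always enough; inconclusive = no rule stated for this call; inactive = not judged a hit on image review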;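 also: cells exposed to compound for three days before fixation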
M1 ag confirm: rat M1 muscarinic agonism, confirmation | 19% of 1,700 active | fluorescence change (max-min) at 10 µM | shares compounds with M1 ag | CHO-M1 cells, Fluo-4 calcium fluorescence, agonist mode; actives lie on both sides;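 active = fluorescence change differs from the solvent-only DMSO control mean at a set confidence level in both duplicate runs; inconclusive = differs from solvent-only control mean in just one of two runs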;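 also: an EC20 dose of acetylcholine follows compound addition during the same imaging run; raw fluorescence intensity difference in instrument units with no normalization to controls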
M4 agonist ctr: counter-screen for M1 agonists: activity at rat M4 receptor; 9% of 1,700 active; AID 1741; fluorescence change (max-min) at 10 µM; CHO M4/Gqi5 cells, Fluo-4 calcium fluorescence, agonist mode; actives lie on both sides; shares compounds with M1 ag;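 active = fluorescence change differing from the plate's solvent-only control wells at 99.7% confidence in both duplicates, whether higher or lower; inconclusive = differs from solvent controls in only one of two duplicates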
An asterisk follows results filed as active; ? = inconclusive; . = no result given.

SMILES	M1 ag	M1 antag	WNV NS2B-NS3 inh	D1 allo mod	Htt clearance	M1 ag confirm	M4 agonist ctr
O=c1[nH]c2ccccc2n1CCCSCCCn1c(=O)[nH]c2ccccc21	3.21	-0.766	0.28	.	.	.	.
NC(=O)c1ccsc1NC(=O)c1ccc(S(=O)(=O)N2CCCCC2)cc1	3.1*	-0.538	0.12	2.85	.	?	-33.3
CCOc1ccc2nc(SCc3ccc(C(=O)OC)o3)[nH]c2c1	-0.585	0.162	1.48	2.32	7.3	.	.
COc1cccc(-c2cn3nc(C)c(C)nc3n2)c1	-0.907	-0.78	-0.81	-1.9	33.4	.	.
CCOC(=O)/C=C1\NC2(CCCCC2)Cc2cc(OC)c(OC)cc21	.	.	.	.	-13.9	.	.
Cc1ccccc1-c1cc2c(nn1)-c1ccccc1C2=O	.	.	.	.	68.6	.	.
O=C(c1cc2nc(-c3ccccc3)cc(-c3ccccc3)n2n1)N1CCN(C(=O)c2ccco2)CC1	3.45*	-0.816	-0.09	-2.32	-21.3	-19.5	-20.9
Clc1ccc(Cn2ncc3c(N4CCOCC4)ncnc32)cc1	4.57*	-0.00635	-0.6	-0.295	-24.5	?	9.34
CN=Cc1sc2ccccc2c1O	0.0588	-0.653	1.82	0.0707	1.0	.	.
CCCCCCOC(=O)C(C#N)c1nc2ccccc2nc1N1CCCCC1 (stereo not given)	9.88*	-2.17	0.09	-0.864	6.0	?	77.3
CCCCN(CCCC)C(=O)CSc1nnc(-c2cc(OC)c(OC)c(OC)c2)o1	4.44*	-1.09	-0.33	-0.849	.	?	?
COc1ccccc1S(=O)(=O)Cc1ccc(C(=O)N2CCN(c3cccc(Cl)c3)CC2)o1	9.48*	-0.994	-0.18	0.385	.	-26.3*	-50.7
C=CCOC(=O)C(C#N)c1nc2ccccc2nc1N1CCN(c2ccccc2OCC)CC1 (stereo not given)	-0.651	-0.0109	-0.93	3.1	.	.	.
CCOC(=O)C1CCCN(C(=O)c2ccc(CS(=O)(=O)c3ccc(C)cc3)o2)C1 (stereo not given)	34.4*	0.703	1.92	-0.631	.	261*	-14.7
O=C(NCc1ccco1)c1cccc(-c2nnc(-c3ccccc3)o2)c1	1.43	0.0173	0.63	0.0249	37.2	.	.
CCOC(=O)C1CCCN(C(=O)Cn2sc3nc(C)cc(C)c3c2=O)C1 (stereo not given)	5.9*	0.708	-1.28	-0.108	.	25.4	-34.7
Nc1c(S(=O)(=O)c2cccs2)c2nc3ccccc3nc2n1Cc1cccs1	0.161	-0.0662	-0.15	0.581	9.8	.	.
CC(C)[C@H](NC(=O)[C@@H]1CSCN1C(=O)OC(C)(C)C)C(=O)NCC1CCC(C(=O)O)CC1 (stereo not given in full)	1.84*	1.01	0.45	-0.0965	76.4*	-4.43	?
O=C(CCn1c(=O)c2sccc2n(CC(=O)OCc2ccccc2)c1=O)NCc1ccco1	0.195	0.542	-0.56	-0.969	-3.8	.	.
O=c1c2ccccc2nc(SCc2cn3ccsc3n2)n1-c1ccccc1	.	.	-0.58	.	0.6	.	.
CCn1nnc(-c2ccccc2NS(=O)(=O)c2ccc(S(=O)(=O)N(C)C3CCCCC3)cc2)n1	.	.	.	.	11.3	.	.
COc1ccc(C(=O)NCCc2nnc(SCC(=O)Nc3ccccc3)n2C)cc1	-0.967	-0.182	-0.44	-0.517	.	.	.
CCCCN1CCc2c([nH]c3ccc(C)cc23)C1=O	3.52*	-0.0758	0.77	-1.96	.	-11.7	?
CCOC(=O)C1CCCN(C(=O)Cc2ccc(C)cc2)C1 (stereo not given)	.	.	.	.	-38.3	.	.
COc1ccc(CNC2CC(=O)N(C)C2=O)cc1 (stereo not given)	3.42*	0.219	-0.58	-0.7	.	-14.3	-50.2
SMILES	M1 ag	M1 antag	WNV NS2B-NS3 inh	D1 allo mod	Htt clearance	M1 ag confirm	M4 agonist ctr
Clc1nc2sccn2c1/C=N/n1cnc2ccccc21	8.39*	-0.8	-0.01	2.72	.	-9.23	-46.2
CCCCCNC(=O)c1c(N)n(/N=C/c2ccco2)c2nc3ccccc3nc12	-0.718	-0.409	-0.65	.	.	.	.
COc1ccc(S(=O)(=O)N(Cc2cc3ccc(OC)cc3[nH]c2=O)CC2COCCO2)cc1 (stereo not given)	4.88*	-0.192	0.64	1.09	55.5	-12.2	?
Cn1c(C(=O)Nc2ccc3c(c2)OCCO3)cc2c(=O)n(C)c3ccccc3c21	4.58*	-0.193	1.98	-4.53*	.	3.65	-11.3
CCCCn1c2nc3ccccc3nc2c2c(=O)n(CC(C)C)cnc21	0.0977	-1.46	0.41	.	.	.	.
Cc1cccc2cc3c(N)c(C(=O)N4CCOCC4)sc3nc12	6.99*	-0.369	-0.87	-1.97	41.4	?	30.8
COc1ccc(-c2nnc3sc(-c4ccco4)nn23)cc1OC	4.25*	-0.289	-0.62	1.38	.	-16.5	-43.7
O=C(c1ccc(CS(=O)(=O)c2c(Cl)cccc2Cl)o1)N1CCN(c2ccccn2)CC1	3.36*	-2.98*	-0.18	0.758	.	-15.7	-24.3
CC1CCN(c2nc3ccccc3nc2C(C#N)C(=O)NC2CCCCC2)CC1 (stereo not given)	8.76*	-0.277	-0.33	-0.0236	.	105*	41.8
COCCN1C(=O)C(=O)/C(=C(/O)c2ccc(OCC(C)C)cc2)C1c1cccnc1 (stereo not given)	0.266	-0.282	-0.29	-0.241	.	.	.
COc1ccc(CNC(=O)C(C#N)c2nc3ccccc3nc2N2CCCC2)cc1 (stereo not given)	165*	-6.88*	0.84	1.16	.	373*	562*
COC(=O)C1CCN(c2nc3ccccc3nc2C(C#N)C(=O)OCC(C)C)CC1 (stereo not given)	0.56	-0.157	-0.59	0.147	.	.	.
CCCCOc1[nH]c2nc(-c3ccco3)n(Cc3ccco3)c(=N)c2c1C#N	14.8*	-0.0323	-0.53	1.1	50.4	18.3	6.15
O=C(c1cc2nc(-c3ccco3)cc(C(F)(F)F)n2n1)N1CCN(c2ccccn2)CC1	2.49*	-0.928	0.58	1.95	40.1	?	-48.8
C=CCn1c(NCCc2ccccc2)nc2c1c(=O)n(C)c(=O)n2C	6.46*	-0.925	1.89	-1.46	-61.0	24.5	-29.4
Nc1c(S(=O)(=O)c2ccccc2)c2nc3ccccc3nc2n1Cc1ccco1	2.85*	0.0576	0.42	.	-23.4	23.7	-40.1
O=C(Nc1ccc(N2CCOCC2)cc1)Nc1ccc2nc(-c3ccco3)c(-c3ccco3)nc2c1	2.81*	-1.26	0.06	2.66	-38.9	-1.57	-19.4
CCOc1ccc(/C=c2\sc3nc(-c4ccco4)nn3c2=O)cc1OCC	105*	0.156	-1.62	1.17	.	?	47.2
COc1ccc(S(=O)(=O)NCCOc2ccccc2)cc1OC	2.33*	-0.272	-0.53	.	-19.3	-10.6	-21.6
CCCc1nc(SCC(=O)N2CCCc3ccccc32)c2c(=O)n(C)c(=O)n(C)c2n1	2.85*	-1.43*	0.25	.	27.3	?	-36.8
Cc1nc2ccc(C(=O)O)cc2c2c1CC(C)S2 (stereo not given)	-0.765	-0.689	0.58	.	33.0	.	.
COc1ccc(C2C=C(c3ccccc3)Nc3nnnn32)cc1 (stereo not given)	-0.87	0.018	1.62	0.682	.	.	.
